# According to publication PMC7862700, “An all-to-all approach to the identification of sequence-specific readers for epigenetic DNA modifications on cytosine”:
# Key:
# Assay in all cases: DAPPL (digital affinity profiling via proximity ligation, sequencing); 10 mM Tris-HCl pH 7.5, 50 mM NaCl, 1 mM DTT, 4% glycerol, room temperature, 30 min; GST-TFs on glutathione beads, 16-mer random dsDNA library, 0.1% formaldehyde crosslink after washing; high values mean tight binding
# HSF1 = HSF1 (Homo sapiens, UniProt Q00613 1-529); settings: protein: recombinant; tags: N-terminal GST; chain copies: 3; dsDNA, one strand shown
# Chain of HSF1 (Q00613 whole entry, the tested form may be a part): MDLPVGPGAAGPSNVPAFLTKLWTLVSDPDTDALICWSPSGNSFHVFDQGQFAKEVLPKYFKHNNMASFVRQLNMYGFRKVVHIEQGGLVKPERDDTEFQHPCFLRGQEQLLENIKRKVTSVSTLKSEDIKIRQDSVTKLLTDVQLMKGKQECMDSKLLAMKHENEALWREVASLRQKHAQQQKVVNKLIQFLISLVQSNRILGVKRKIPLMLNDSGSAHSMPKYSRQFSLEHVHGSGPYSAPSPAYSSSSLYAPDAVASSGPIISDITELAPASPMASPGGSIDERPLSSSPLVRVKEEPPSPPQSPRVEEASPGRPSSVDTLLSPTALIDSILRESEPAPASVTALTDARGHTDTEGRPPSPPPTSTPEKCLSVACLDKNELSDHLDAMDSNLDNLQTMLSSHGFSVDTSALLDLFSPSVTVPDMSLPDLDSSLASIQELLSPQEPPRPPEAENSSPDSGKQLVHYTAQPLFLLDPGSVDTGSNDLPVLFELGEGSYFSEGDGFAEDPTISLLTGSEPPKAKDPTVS
# Procedure, shortened: (§1)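 After expression in yeast as GST fusions, human transcription factors were bound to glutathione beads, DNA-barcoded and mixed with a tag-only sample. The pools were incubated with 200 nmole of a 16-mer random double-stranded DNA library in Tris/NaCl/DTT/glycerol buffer (30 min, room temperature), washed and crosslinked with 0.1% formaldehyde. Proximity ligation with BsaI/T4 ligase ran for 1 h at 37 °C, before PCR amplification and sequencing on an Illumina NextSeq500. Binding signal is a hexamer's read frequency for a factor divided by its frequency for the tag-only sample.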
# FLI1 = biological target: T1, FLI1 (Homo sapiens, UniProt Q01543 1-452); settings: protein: recombinant; tags: N-terminal GST; dsDNA, one strand shown
# T1 sequence: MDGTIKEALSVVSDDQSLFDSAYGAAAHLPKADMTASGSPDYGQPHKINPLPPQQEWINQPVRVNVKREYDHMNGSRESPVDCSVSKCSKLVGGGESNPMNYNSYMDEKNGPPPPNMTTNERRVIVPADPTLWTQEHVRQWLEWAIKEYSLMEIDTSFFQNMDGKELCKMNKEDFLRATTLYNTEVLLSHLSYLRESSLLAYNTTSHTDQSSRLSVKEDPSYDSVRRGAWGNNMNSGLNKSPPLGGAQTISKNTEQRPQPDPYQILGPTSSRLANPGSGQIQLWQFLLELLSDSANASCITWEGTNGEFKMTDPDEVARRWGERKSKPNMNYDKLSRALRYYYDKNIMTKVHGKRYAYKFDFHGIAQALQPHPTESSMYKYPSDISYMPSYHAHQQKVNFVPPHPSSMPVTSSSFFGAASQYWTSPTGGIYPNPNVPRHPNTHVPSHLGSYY
# Procedure, shortened: as §1
# ERG = biological target: T2, ERG (Homo sapiens, UniProt P11308 1-479); settings: protein: recombinant; tags: N-terminal GST; dsDNA, one strand shown
# T2 sequence: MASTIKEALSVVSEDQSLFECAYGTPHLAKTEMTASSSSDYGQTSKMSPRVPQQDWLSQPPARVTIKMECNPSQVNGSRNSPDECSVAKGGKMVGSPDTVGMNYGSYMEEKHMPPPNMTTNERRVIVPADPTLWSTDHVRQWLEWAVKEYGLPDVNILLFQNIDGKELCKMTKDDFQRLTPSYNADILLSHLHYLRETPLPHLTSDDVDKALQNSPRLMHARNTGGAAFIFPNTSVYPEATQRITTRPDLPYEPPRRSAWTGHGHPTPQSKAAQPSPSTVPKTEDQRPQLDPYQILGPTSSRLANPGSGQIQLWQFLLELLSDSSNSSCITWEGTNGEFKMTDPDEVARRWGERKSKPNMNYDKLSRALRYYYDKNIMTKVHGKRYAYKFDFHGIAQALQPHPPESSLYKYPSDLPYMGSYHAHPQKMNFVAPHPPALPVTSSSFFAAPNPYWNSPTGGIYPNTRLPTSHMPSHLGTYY
# Procedure, shortened: as §1
# EHF = biological target: T3, EHF (Homo sapiens, UniProt Q9NZC4 1-300); settings: protein: recombinant; tags: N-terminal GST; dsDNA, one strand shown
# T3 sequence: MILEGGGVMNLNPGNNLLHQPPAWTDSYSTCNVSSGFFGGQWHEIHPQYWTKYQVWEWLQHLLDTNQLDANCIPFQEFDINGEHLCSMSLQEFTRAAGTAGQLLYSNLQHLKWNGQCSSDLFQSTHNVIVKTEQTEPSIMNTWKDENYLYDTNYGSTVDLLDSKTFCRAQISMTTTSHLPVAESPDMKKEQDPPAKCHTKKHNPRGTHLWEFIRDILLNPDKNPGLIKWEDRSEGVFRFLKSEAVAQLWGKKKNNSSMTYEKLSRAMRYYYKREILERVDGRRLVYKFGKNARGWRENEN
# Procedure, shortened: as §1
# SPIB = SPIB (Homo sapiens, UniProt Q01892 1-262); settings: protein: recombinant; tags: N-terminal GST; dsDNA, one strand shown
# Chain of SPIB (Q01892 whole entry): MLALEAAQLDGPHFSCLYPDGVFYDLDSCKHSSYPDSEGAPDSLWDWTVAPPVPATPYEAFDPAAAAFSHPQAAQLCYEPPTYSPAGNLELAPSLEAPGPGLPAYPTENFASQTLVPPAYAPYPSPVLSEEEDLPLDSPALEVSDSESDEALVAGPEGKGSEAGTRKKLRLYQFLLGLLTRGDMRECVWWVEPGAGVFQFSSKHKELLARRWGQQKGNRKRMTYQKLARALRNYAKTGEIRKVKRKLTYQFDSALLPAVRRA
# Procedure, shortened: as §1
# ELF3 = biological target: T4, ELF3 (Homo sapiens, UniProt P78545 1-371); settings: protein: recombinant; tags: N-terminal GST; dsDNA, one strand shown
# T4 sequence: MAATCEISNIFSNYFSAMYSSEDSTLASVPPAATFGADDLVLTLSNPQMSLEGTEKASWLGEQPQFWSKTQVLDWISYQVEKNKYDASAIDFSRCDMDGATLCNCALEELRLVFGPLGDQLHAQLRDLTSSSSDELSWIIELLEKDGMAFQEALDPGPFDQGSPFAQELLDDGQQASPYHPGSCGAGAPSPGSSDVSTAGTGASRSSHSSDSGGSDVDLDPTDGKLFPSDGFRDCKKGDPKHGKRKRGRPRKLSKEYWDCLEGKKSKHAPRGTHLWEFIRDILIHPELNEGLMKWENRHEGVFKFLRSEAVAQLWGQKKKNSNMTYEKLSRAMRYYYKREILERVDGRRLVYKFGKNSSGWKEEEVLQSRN
# Procedure, shortened: as §1
# ETV1 = ETV1 (Homo sapiens, UniProt P50549 1-477); settings: protein: recombinant; tags: N-terminal GST; dsDNA, one strand shown
# Chain of ETV1 (P50549 whole entry): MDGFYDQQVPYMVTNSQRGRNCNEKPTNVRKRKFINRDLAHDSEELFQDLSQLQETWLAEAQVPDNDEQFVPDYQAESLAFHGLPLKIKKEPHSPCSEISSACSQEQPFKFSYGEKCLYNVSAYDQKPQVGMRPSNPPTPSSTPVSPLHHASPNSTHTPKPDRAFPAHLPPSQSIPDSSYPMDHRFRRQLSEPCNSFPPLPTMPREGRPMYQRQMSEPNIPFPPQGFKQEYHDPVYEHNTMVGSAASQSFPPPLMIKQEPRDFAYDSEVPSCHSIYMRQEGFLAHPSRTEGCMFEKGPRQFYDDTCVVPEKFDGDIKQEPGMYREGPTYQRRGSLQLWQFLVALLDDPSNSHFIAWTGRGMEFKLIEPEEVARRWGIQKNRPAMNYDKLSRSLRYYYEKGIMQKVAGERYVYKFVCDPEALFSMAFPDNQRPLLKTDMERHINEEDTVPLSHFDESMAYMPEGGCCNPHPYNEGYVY
# Procedure, shortened: as §1
# ELF1 = ELF1 (Homo sapiens, UniProt P32519 1-619); settings: protein: recombinant; tags: N-terminal GST; dsDNA, one strand shown
# Chain of ELF1 (P32519 whole entry): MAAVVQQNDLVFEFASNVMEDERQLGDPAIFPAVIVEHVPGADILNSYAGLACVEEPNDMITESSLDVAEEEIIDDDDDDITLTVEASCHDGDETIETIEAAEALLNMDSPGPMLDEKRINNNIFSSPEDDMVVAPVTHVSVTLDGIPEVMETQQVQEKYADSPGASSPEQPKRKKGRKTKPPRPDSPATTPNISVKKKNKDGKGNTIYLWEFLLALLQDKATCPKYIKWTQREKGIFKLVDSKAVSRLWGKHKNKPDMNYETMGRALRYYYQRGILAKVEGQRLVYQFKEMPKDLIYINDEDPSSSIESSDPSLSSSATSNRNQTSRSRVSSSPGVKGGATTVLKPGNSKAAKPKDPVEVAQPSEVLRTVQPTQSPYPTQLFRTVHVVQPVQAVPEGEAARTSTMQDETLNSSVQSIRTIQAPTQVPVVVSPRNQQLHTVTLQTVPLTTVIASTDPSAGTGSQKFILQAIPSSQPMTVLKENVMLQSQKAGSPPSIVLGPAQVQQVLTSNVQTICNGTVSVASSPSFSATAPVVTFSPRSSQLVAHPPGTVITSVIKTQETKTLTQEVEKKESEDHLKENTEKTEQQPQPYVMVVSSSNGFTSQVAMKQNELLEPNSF
# Procedure, shortened: as §1
# ELK3 = biological target: T5, ELK3 (Homo sapiens, UniProt P41970 1-407); settings: protein: recombinant; tags: N-terminal GST; dsDNA, one strand shown
# T5 sequence: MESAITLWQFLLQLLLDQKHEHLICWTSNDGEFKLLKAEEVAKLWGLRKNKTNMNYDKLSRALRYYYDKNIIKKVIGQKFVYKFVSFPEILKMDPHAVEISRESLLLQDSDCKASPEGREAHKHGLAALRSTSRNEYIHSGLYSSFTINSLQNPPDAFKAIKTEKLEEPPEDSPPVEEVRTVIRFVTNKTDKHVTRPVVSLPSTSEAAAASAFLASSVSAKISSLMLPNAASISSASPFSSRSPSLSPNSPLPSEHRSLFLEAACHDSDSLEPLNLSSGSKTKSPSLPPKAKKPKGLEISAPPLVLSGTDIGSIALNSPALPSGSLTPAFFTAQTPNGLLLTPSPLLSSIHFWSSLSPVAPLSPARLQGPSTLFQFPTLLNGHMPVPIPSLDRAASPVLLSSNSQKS
# Procedure, shortened: as §1
# ETV2 = biological target: T6, ETV2 (Homo sapiens, UniProt O00321 1-342); settings: protein: recombinant; tags: N-terminal GST; dsDNA, one strand shown
# T6 sequence: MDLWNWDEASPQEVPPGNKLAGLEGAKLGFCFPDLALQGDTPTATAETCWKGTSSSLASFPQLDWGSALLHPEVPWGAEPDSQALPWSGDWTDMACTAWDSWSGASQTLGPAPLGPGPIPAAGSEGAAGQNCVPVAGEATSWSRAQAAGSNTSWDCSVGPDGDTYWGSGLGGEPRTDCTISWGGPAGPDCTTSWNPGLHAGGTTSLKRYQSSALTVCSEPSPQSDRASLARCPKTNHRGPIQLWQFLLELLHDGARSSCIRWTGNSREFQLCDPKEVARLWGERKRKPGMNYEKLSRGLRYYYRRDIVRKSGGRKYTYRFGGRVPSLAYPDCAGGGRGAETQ
# Procedure, shortened: as §1
# GABPA = biological target: T7, GABPA (Homo sapiens, UniProt Q06546 1-454); settings: protein: recombinant; tags: N-terminal GST; dsDNA, one strand shown
# T7 sequence: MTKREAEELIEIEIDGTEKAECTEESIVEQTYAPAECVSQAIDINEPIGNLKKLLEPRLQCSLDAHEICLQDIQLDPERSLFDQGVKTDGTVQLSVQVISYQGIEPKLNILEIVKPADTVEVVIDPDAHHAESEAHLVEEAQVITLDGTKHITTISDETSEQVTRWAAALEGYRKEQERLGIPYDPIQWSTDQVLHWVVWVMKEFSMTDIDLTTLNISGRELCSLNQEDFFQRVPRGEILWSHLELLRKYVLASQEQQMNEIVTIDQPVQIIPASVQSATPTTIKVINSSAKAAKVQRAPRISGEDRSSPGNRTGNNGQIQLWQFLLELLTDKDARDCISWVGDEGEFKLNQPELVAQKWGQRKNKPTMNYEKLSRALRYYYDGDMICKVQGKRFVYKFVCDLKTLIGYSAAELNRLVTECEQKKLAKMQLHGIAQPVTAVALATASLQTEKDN
# Procedure, shortened: as §1
# ERF = biological target: T8, ERF (Homo sapiens, UniProt P50548 1-548); settings: protein: recombinant; tags: N-terminal GST; dsDNA, one strand shown
# T8 sequence: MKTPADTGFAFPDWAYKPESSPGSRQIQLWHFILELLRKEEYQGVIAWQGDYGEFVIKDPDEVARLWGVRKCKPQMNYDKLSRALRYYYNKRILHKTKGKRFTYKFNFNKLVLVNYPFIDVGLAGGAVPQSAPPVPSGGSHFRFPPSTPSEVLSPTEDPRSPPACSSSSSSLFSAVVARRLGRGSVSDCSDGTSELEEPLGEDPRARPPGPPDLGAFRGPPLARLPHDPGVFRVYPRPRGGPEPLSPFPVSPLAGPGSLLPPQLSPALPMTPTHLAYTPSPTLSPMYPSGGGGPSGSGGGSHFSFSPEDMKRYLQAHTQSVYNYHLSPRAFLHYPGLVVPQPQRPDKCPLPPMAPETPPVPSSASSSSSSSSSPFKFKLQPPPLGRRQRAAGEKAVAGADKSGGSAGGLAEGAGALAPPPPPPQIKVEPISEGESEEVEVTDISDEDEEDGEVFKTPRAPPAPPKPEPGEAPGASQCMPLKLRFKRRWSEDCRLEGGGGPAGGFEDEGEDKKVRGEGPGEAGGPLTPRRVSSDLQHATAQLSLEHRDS
# Procedure, shortened: as §1
sequence,measurement,setting,value
AGGAAT,binding signal,HSF1,"1.01 fold enrichment (6-mer frequency, TF over GST control)"
ACGTCA,binding signal,FLI1,"1.01 fold enrichment (6-mer frequency, TF over GST control)"
same,binding signal,ERG,"1.01 fold enrichment (6-mer frequency, TF over GST control)"
same,binding signal,EHF,"1.01 fold enrichment (6-mer frequency, TF over GST control)"
same,binding signal,SPIB,"1.09 fold enrichment (6-mer frequency, TF over GST control)"
same,binding signal,ELF3,"1.03 fold enrichment (6-mer frequency, TF over GST control)"
same,binding signal,ETV1,"1.05 fold enrichment (6-mer frequency, TF over GST control)"
GTATGT,binding signal,FLI1,"1.04 fold enrichment (6-mer frequency, TF over GST control)"
same,binding signal,ELF1,"1.03 fold enrichment (6-mer frequency, TF over GST control)"
same,binding signal,ELK3,"1 fold enrichment (6-mer frequency, TF over GST control)"
same,binding signal,ETV2,"1.02 fold enrichment (6-mer frequency, TF over GST control)"
AGAGAA,binding signal,HSF1,"1.36 fold enrichment (6-mer frequency, TF over GST control)"
CATTGG,binding signal,FLI1,"1.05 fold enrichment (6-mer frequency, TF over GST control)"
same,binding signal,GABPA,"1 fold enrichment (6-mer frequency, TF over GST control)"
same,binding signal,EHF,"1 fold enrichment (6-mer frequency, TF over GST control)"
same,binding signal,ERF,"1.05 fold enrichment (6-mer frequency, TF over GST control)"
TCCAGT,binding signal,HSF1,"1.01 fold enrichment (6-mer frequency, TF over GST control)"
